Molecular target: T1, Methionyl-tRNA synthetase, putative (Leishmania donovani (strain BPK282A1)) (UniProt E9BF75)
T1 sequence (whole entry): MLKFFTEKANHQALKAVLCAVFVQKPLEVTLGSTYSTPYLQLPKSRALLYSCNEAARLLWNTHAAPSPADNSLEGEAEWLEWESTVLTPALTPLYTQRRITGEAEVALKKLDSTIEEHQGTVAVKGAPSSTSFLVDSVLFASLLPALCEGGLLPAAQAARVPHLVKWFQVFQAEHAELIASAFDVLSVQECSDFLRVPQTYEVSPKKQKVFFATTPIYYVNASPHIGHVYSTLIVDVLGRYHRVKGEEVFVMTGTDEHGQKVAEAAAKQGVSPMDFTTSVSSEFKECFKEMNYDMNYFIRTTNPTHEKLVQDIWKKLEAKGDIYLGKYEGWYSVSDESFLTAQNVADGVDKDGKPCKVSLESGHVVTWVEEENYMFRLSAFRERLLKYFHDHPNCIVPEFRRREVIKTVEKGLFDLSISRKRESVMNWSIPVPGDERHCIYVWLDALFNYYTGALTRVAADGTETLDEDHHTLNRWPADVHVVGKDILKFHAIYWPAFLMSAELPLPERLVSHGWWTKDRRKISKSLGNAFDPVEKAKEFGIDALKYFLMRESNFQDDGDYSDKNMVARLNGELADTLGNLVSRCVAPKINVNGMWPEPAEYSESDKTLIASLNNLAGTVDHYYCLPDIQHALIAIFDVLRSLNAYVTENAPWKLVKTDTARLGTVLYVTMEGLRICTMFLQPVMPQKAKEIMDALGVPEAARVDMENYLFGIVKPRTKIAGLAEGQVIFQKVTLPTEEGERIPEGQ
Assay: Leishmania donovani Methionine tRNA synthetase (LdMetRS):v7. Dose response assay
Format: functional
Design: conc 80 nM, time 150 minutes

Cc1nc(NCCO)c2c3c(sc2n1)CCC3
PXC50 (MAX_EFFECT 6.632653061): < 4 | PXC50 (MAX_EFFECT 7.828282828): < 4

Cc1nc(N2CCC(CCN3CCCC3)CC2)c2ccsc2n1
PXC50 (MAX_EFFECT 38.29787234): < 4 | PXC50 (MAX_EFFECT 38.86010363): < 4

Cc1ccc(-c2ncc(CNc3cnccc3CO)s2)o1
PXC50 (MAX_EFFECT 7.511737089): < 4 | PXC50 (MAX_EFFECT 8.703703704): < 4

FC1(F)CCN(Cc2cccnc2)CC12CCN(c1cnccn1)C2 (stereo not drawn)
PXC50 (MAX_EFFECT 4.081632653): < 4 | PXC50 (MAX_EFFECT 6.355140187): < 4

COC(=O)c1sc2nc(C)nc(NCc3cccnc3)c2c1C
PXC50 (MAX_EFFECT 10.38251366): < 4 | PXC50 (MAX_EFFECT 11.22994652): < 4

CS(=O)(=O)N1CCN(c2ccc3ccc(C(=O)NC4CCOCC4)cn23)CC1
PXC50 (BOTTOM 2.519402955, HILLSLOPE 2.221498876, MAX_EFFECT 53.88127854, TOP 54.22998304): 4.8 | PXC50 (BOTTOM -4.408166057, HILLSLOPE 3.645653811, MAX_EFFECT 56.79245283, TOP 54.33837105): 4.78

NS(=O)(=O)c1ccc(Cl)cc1Cl
PXC50 (MAX_EFFECT 7.991360691): < 3 | PXC50 (MAX_EFFECT 11.97718631): < 3

CCN(CCO)c1nc(-c2ccsc2)nc2sc3c(c12)CCCC3
PXC50 (MAX_EFFECT 43.2): < 4 | PXC50 (MAX_EFFECT 48.67724868): < 4

Cn1ncc2c(OCCO)nc(Nc3ccc(F)c(F)c3)nc21
PXC50 (MAX_EFFECT 18.30188679): < 4 | PXC50 (MAX_EFFECT 21.91780822): < 4

Cc1sc2nc(-c3cccnc3)nc(N3CCCC(CO)C3)c2c1C (stereo not drawn)
PXC50 (BOTTOM 0.693465662, HILLSLOPE 1.473836838, MAX_EFFECT 56.47668394, TOP 100.0): 4.07 | PXC50 (BOTTOM -1.655591932, HILLSLOPE 1.509629481, MAX_EFFECT 54.25531915, TOP 100.0): 4.06

COCCNc1nc(CSc2ccccc2)nc2sc(C)c(C)c12
PXC50 (MAX_EFFECT 27.86885246): < 4 | PXC50 (MAX_EFFECT 28.34224599): < 4

CCc1nc(NCc2ccccn2)c2cc(CC)sc2n1
PXC50 (MAX_EFFECT 4.176904177): < 4 | PXC50 (MAX_EFFECT 4.522613065): < 4

CCc1nc(NCCCOC(C)C)c2c3c(sc2n1)CCC3
PXC50 (MAX_EFFECT 10.56511057): < 4 | PXC50 (MAX_EFFECT 12.06030151): < 4

N[C@@H]1CCOc2c(Cl)cc(Cl)cc21
PXC50 (MAX_EFFECT 3.676470588): < 2.7 | PXC50 (MAX_EFFECT 16.70480549): < 2.7

CCOCCN(CCOCC)c1nc(C)nc2sccc12
PXC50 (MAX_EFFECT 12.27154047): < 4 | PXC50 (MAX_EFFECT 15.66579634): < 4

CS(=O)(=O)N1CCN(c2ccc3ccc(C(=O)NC4CCCC4)cn23)CC1
PXC50 (BOTTOM 3.919126037, HILLSLOPE 1.949141012, MAX_EFFECT 63.17460317, TOP 66.86118232): 4.76 | PXC50 (BOTTOM 4.67001684, HILLSLOPE 2.010919918, MAX_EFFECT 67.58893281, TOP 64.90205504): 5

CCOC(=O)c1cnn(-c2nc(C)nc3sc4c(c23)CCC(C)C4)c1N (stereo not drawn)
PXC50 (MAX_EFFECT 8.465608466): < 4 | PXC50 (MAX_EFFECT 9.066666667): < 4

Cn1ccnc1CN1CCC(F)(F)C2(CCN(c3cccnc3)C2)C1 (stereo not drawn)
PXC50 (MAX_EFFECT 9.719626168): < 4 | PXC50 (MAX_EFFECT 11.33786848): < 4

CS(=O)(=O)N1CCN(c2ccc3ccc(C(=O)NCCS(=O)(=O)N4CCOCC4)cn23)CC1
PXC50 (BOTTOM 0.75923045, HILLSLOPE 2.636958023, MAX_EFFECT 55.02392344, TOP 52.30756256): 5 | PXC50 (BOTTOM 6.938223691, HILLSLOPE 3.502169957, MAX_EFFECT 60.32906764, TOP 60.07357055): 4.85

OCc1ccc(Cl)cc1Cl
PXC50 (MAX_EFFECT 13.11787072): < 3 | PXC50 (MAX_EFFECT 18.35853132): < 3

CS(=O)(=O)N1CCN(c2ccc3ccc(C(=O)NCC4CC4)cn23)CC1
PXC50 (BOTTOM 3.917889821, HILLSLOPE 2.161741125, MAX_EFFECT 61.66007905, TOP 61.91262666): 4.97 | PXC50 (BOTTOM -0.968460018, HILLSLOPE 1.661925269, MAX_EFFECT 62.22222222, TOP 66.45309128): 4.79

CC(C)(C)OC(=O)N1CCN(c2ccc3ccc(C(=O)NC4CCCC4)cn23)CC1
PXC50 (MAX_EFFECT 20.86513995): < 4 | PXC50 (MAX_EFFECT 27.19298246): < 4

COC(=O)CN(C)c1nc(-c2cccs2)nc2sc(C)c(C)c12
PXC50 (MAX_EFFECT 23.66412214): < 4 | PXC50 (MAX_EFFECT 24.93702771): < 4

CCc1nc(N2CCC(C(=O)O)CC2)c2c3c(sc2n1)CCC3
PXC50 (MAX_EFFECT 11.47540984): < 4 | PXC50 (MAX_EFFECT 12.29946524): < 4

CS(=O)(=O)Nc1cccc2c(=O)cc(C(=O)NCC3(O)CCCCC3)oc12
PXC50 (MAX_EFFECT 2.53968254): < 4 | PXC50 (MAX_EFFECT 4.743083004): < 4

CN(C)C(=O)c1ccc2ccc(N3CCN(CC4CC4)CC3)n2c1
PXC50 (MAX_EFFECT 43.08390023): < 4 | PXC50 (MAX_EFFECT 51.58878505): < 4

O=C(c1ccc2ccc(N3CCN(CC4CC4)CC3)n2c1)N1CCCO1
PXC50 (MAX_EFFECT 19.44444444): < 4 | PXC50 (MAX_EFFECT 22.0657277): < 4

CCc1nc(NCCCN(C)C)c2c3c(sc2n1)CCC3
PXC50 (MAX_EFFECT 11.05527638): < 4 | PXC50 (MAX_EFFECT 11.54791155): < 4

CCNC(=O)c1ccc2ccc(N(CC)CC)n2c1
PXC50 (MAX_EFFECT 16.85185185): < 4 | PXC50 (MAX_EFFECT 25.35211268): < 4
